Results on 20 compounds are retold here after PubChem BioAssay (NCATS).

“And” between values parts separate entries of the source, which are not always exact repeats. Equal entries are not always repeated. Results filed as inconclusive are left out. Some compounds were tested as several samples or in several runs, with calls that do not always agree. The source made the active and inactive calls. Unless noted, the call rests on the fitted dose curve; in most records, active means well fitted curve in the direction sought with a large enough effect; inconclusive means small, poorly fitted or top-dose-only effect, or another doubt; inactive means no such curve, though single readings can be large; an effect the other way counts as inactive or inconclusive.

Experiment [1] addresses 3',5'-cyclic-AMP phosphodiesterase 4B (Homo sapiens) (UniProt Q07343). Description: qHTS Assay for Inhibitors of PDE-IV (AID 607; active means well fitted activation curve with a large enough effect in the main read-out, with a control signal flat, not every such curve was filed as active; further: % of control where 0% means no effect). The procedure, abridged:
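ACTOne HEK293 cells carry a modified cAMP-gated CNG channel and express endogenous PDE4; plated 1000 cells/well, compounds up to 22.9 uM final. Membrane-potential dye fluorescence (ex 535/em 590) was read; parental cells received 10 uM forskolin + 100 uM RO 20-1724.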

Experiment [2] deals with Cytochrome P450 2D6 (Homo sapiens) (UniProt P10635). Description: qHTS Assay for Inhibitors and Substrates of Cytochrome P450 2D6 (AID 891). Further: nearly all actives have a fitted effect of over 60% in size. Further: potency means the concentration at half of the fitted maximal effect. The essentials:
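Luminescent read-out of luciferin formed by 5 nM human CYP2D6 demethylating 30 uM Luciferin-ME EGE (Km level) over 60 min at room temperature after NADPH regeneration addition. Data normalized to full inhibition by 1.43 uM quinidine.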

Experiment [3] concerns the target Cytochrome P450 3A4 (Homo sapiens) (UniProt P08684). Kind of experiment: qHTS Assay for Inhibitors and Substrates of Cytochrome P450 3A4 (AID 884). Further: nearly all actives have a fitted effect of over 50% in size. Further: potency means the concentration at half of the fitted maximal effect. The essentials:
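Luminescent readout of luciferin produced by CYP3A4 (20 nM) dealkylation of Luciferin-PPXE, 25 uM (its KM). NADPH-driven reaction ran 60 min at RT after 10 min compound preincubation; data scaled to 57 uM ketoconazole as 100% inhibition.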

Experiment [4] is described as follows: qHTS Assay for Identification of Small Molecule Antagonists for NFkB Signaling Pathway (AID 895; active means well fitted inhibition curve with a large enough effect in the signal ratio, with a control signal flat, not every such curve was filed as active; the % refers to the signal ratio; further: potency means the concentration at half of the fitted maximal effect). The essentials:
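NFkB-bla ME-180 cervical carcinoma cells with beta-lactamase reporter under NFkB response element; compounds added, then TNF alpha at 10 pM final (EC50), 5 h at 37 C. LiveBLAzer substrate 2 h, room temperature; emission 460/530 nm at 405 nm excitation.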

The target of experiment [5] is Cytochrome P450 2C9 (Homo sapiens) (UniProt P11712). Kind of experiment: qHTS Assay for Inhibitors and Substrates of Cytochrome P450 2C9 (AID 883). Further: nearly all actives have a fitted effect of over 60% in size. Further: potency means the concentration at half of the fitted maximal effect. The essentials: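 CYP2C9 deoxyluciferin hydroxylation, 37C, 60 min with NADPH regeneration; 10nM enzyme, 100uM Luciferin-H (KM). Glo detection reagent stopped reaction; luminescence normalized to sulphaphenazole (57uM) full inhibition.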
Sequence of Cytochrome P450 2C9 (Homo sapiens) (P11712 whole entry, looked up): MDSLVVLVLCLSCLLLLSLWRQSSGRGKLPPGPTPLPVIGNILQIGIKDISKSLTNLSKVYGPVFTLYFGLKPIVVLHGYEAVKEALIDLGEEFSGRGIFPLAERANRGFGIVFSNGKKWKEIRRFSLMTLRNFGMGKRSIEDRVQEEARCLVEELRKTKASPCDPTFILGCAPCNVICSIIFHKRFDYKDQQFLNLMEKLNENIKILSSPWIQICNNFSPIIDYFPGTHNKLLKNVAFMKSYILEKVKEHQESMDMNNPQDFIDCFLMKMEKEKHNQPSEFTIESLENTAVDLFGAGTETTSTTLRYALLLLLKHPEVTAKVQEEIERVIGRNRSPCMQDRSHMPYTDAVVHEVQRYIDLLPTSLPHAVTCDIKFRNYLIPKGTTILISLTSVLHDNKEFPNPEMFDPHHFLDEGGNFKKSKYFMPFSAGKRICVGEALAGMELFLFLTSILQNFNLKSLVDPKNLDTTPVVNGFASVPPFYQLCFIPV

Experiment [6] addresses Cytochrome P450 3A4 (Homo sapiens) (UniProt P08684). Kind of experiment: qHTS Assay for Activators of Cytochrome P450 3A4 (AID 885). Further: nearly all actives have a fitted effect of over 65% in size. The procedure, abridged:
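CYP3A4 activity: Luciferin-PPXE O-dealkylation, 25uM substrate, 200mM KPO4, RT throughout. Read-out is luciferase luminescence; higher values reflect activation.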

Experiment [7] concerns the target Cytochrome P450 2C19 (Homo sapiens) (UniProt P33261). Kind of experiment: qHTS Assay for Inhibitors and Substrates of Cytochrome P450 2C19 (AID 899). Further: nearly all actives have a fitted effect of over 60% in size. Further: potency means the concentration at half of the fitted maximal effect. The essentials:
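In 50mM KPO4, the reaction held 5nM enzyme and KM-level (10uM) Luciferin-H EGE; it ran 60 min at 37C after NADPH regeneration and a 10 min compound preincubation. Luminescence values were scaled to 57uM ketoconazole as complete inhibition.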

A short description of experiment [8]: Cellular Toxicity (caspase-3) HepG2 (AID 654).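 Further: cells exposed to compound for 16 hours before reading; 0% = DMSO alone and 100% = caspase signal from 100 µM tamoxifen.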 The essentials:
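Luminescent Caspase-Glo 3/7 readout after 16 hr compound exposure of human hepatocellular carcinoma HepG2 cells at 37 °C; qHTS concentration-response, normalized DMSO = 0%, 100 uM tamoxifen = 100%; AC50 by standard Hill equation.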

Experiment [9] can be described thus: Cellular Toxicity (caspase-3) Jurkat (AID 655).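 Further: cells exposed to compound for 16 h at 37 °C before reading.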 The conditions noted are these: Jurkat caspase-3 activation, luminescence, DMSO = 0%, tamoxifen = 100%; at 92.2 µM (top of the series). The procedure, abridged: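 qHTS in human Jurkat T-cell leukemia line: 16 hr compound treatment at 37 °C, caspase-3/7 activity measured by Caspase-Glo luminescence. AC50 derived from Hill equation.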

A short description of experiment [10]: Cellular Toxicity (caspase-3) HUV-EC-C (AID 656). The procedure, abridged: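 Concentration-dependent caspase 3/7 induction was assessed in HUV-EC-C cells exposed for 16 hours. Data scaled between DMSO and tamoxifen (100 uM) controls.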
The nature of experiment [11]: Cellular Toxicity (caspase-3) SHSY5Y (AID 657).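 Further: cells exposed to compound for 16 hours at 37 °C.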 The essentials: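 Readout: caspase-cleaved peptide-aminoluciferin substrate driving luciferase light in SH-SY5Y neuroblastoma cells after 16 h treatment. Response normalized to DMSO and 10 uM staurosporine controls.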
Experiment [12] is described as follows: Cellular Toxicity (caspase-3) BJ (AID 658).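 Further: 0% = DMSO basal and 100% = 10 µM staurosporine.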 The essentials:
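Plated BJ cells (1000/well) rested 5 hr, received compound for 16 hr at 37 °C, then Caspase-Glo 3/7 reagent for 1 hr at room temperature before luminescence reading.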

Experiment [13] is described as follows: Cellular Toxicity (caspase-3) MRC-5 (AID 659).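 Further: 0% = DMSO basal and 100% = 10 µM staurosporine.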 To be noted: Potency: caspase-3 activation. The procedure, abridged: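 Apoptosis readout in MRC-5 cells: luciferase light generated after caspase 3/7 cleaves a peptide-aminoluciferin substrate, measured post 16 hr compound incubation at 37 °C.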
The nature of experiment [14]: Cellular Toxicity (caspase-3) Mesangial (AID 660).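 Further: combined caspase 3 and 7 activity read by Caspase-Glo luminescence; cells exposed to compound for 16 h before the caspase read.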 To be noted: mesangial cells, normalized: DMSO 0%, 100 µM tamoxifen 100%; at 91.7 µM (top of the series). The procedure, abridged:
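Luminescent Caspase-Glo 3/7 readout (aminoluciferin substrate cleavage, 20 min RT) after 16 h compound exposure at 37 °C of normal human mesangial cells. Signal increase normalized between DMSO basal and 100 uM tamoxifen; Hill-equation AC50.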

A short description of experiment [15]: Cellular Toxicity (caspase-3) H-4-II-E (AID 663).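 Further: cells exposed to compound for 16 hr before readout.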 The conditions noted are these: H-4-II-E rat hepatoma, scaled: DMSO 0%, 100 µM tamoxifen 100%; at 92.2 µM (top of the series). The procedure, abridged:
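Caspase 3/7 activation measured in H-4-II-E cells in complete culture medium after 16 hr treatment at 37 °C, using luciferase-coupled substrate readout; AC50 values come from Hill-equation fits of normalized concentration-response data.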

Experiment [16] is described as follows: Cellular Toxicity (caspase-3) Hek293 (AID 664).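 Further: cells exposed to compound for 16 h at 37 °C before readout.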 The conditions noted are these: HEK293 caspase-3 activation; caspase-3 activation: at 92.2 µM (top of the series), DMSO = 0%, 100 µM tamoxifen = 100%. The procedure, abridged: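 Luminescent Caspase-Glo 3/7 readout (aminoluciferin release) in HEK293 cells after 16 h compound treatment, 37 °C. Normalization: DMSO = basal, 100 uM tamoxifen = 100% stimulation. Concentration-response fitted with standard Hill equation for AC50.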

Experiment [17] is described as follows: Cellular Toxicity (caspase-3) N2a (AID 665).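 Further: compound exposure lasted 16 h at 37 °C before readout.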 The conditions noted are these: Potency: caspase-3 activation. The essentials: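 Luminescent Caspase-Glo 3/7 readout in N2a mouse neuroblastoma cells after 16 h compound exposure at 37 °C. Signal scaled to DMSO (basal) and 10 uM staurosporine (100%). Concentration-response fitted with Hill equation for AC50.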

The nature of experiment [18]: Cellular Toxicity (caspase-3) NIH 3T3 (AID 666). The procedure, abridged: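 NIH 3T3, 1000 cells/well, 5 hr settle then 16 hr compound at 37°C; Caspase-Glo 3/7, 20 min RT, luminescence. DMSO = basal, 100 uM tamoxifen = 100%. Hill-equation AC50, qHTS.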
The nature of experiment [19]: Cellular Toxicity (caspase-3) Renal Proximal Tubule (AID 667).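 Further: cells exposed to compound for 16 hours at 37 °C before detection; 0% = DMSO basal and 100% = 10 µM staurosporine.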 The conditions noted are these: Potency: caspase-3 activation. The procedure, abridged:
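Caspase-Glo 3/7 read-out, rat primary kidney proximal tubule cells. Compound exposure 16 h, 37 °C; detection after 1 h at RT. Activity scaled to DMSO and 10 uM staurosporine.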

Sequence of Cytochrome P450 2C19 (Homo sapiens) (P33261 whole entry, looked up): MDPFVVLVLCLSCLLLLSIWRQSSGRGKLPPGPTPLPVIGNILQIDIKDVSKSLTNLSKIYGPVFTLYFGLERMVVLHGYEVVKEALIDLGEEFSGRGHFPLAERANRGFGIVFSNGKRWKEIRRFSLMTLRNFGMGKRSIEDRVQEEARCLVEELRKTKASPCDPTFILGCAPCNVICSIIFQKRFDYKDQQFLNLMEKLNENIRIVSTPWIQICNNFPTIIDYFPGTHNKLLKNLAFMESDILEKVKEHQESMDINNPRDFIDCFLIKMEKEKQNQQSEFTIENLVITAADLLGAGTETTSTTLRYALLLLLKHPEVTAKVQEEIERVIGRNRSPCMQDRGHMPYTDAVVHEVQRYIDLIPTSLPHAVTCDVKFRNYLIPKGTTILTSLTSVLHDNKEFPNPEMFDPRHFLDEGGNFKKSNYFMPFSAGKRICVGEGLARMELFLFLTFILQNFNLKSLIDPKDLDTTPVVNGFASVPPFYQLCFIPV
Sequence of 3',5'-cyclic-AMP phosphodiesterase 4B (Homo sapiens) (Q07343 whole entry, looked up): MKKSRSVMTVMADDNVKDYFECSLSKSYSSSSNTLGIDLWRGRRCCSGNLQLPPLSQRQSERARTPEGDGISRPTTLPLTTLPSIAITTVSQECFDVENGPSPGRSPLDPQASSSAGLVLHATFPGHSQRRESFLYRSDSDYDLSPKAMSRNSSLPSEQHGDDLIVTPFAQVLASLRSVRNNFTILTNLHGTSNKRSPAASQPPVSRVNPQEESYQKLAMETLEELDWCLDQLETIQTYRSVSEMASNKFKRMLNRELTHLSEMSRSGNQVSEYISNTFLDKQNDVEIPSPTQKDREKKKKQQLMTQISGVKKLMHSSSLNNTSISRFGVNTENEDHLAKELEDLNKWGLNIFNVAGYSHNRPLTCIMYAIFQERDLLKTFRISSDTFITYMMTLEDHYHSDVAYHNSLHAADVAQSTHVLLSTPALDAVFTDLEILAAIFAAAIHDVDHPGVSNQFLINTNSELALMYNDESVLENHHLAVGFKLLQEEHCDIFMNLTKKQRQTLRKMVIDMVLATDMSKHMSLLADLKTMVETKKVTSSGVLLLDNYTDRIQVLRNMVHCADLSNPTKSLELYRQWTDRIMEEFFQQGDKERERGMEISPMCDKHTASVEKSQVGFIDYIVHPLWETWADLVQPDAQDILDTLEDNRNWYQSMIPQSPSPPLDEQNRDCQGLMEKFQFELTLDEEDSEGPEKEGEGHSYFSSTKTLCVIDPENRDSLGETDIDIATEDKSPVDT
Sequence of Cytochrome P450 2D6 (Homo sapiens) (P10635 whole entry, looked up): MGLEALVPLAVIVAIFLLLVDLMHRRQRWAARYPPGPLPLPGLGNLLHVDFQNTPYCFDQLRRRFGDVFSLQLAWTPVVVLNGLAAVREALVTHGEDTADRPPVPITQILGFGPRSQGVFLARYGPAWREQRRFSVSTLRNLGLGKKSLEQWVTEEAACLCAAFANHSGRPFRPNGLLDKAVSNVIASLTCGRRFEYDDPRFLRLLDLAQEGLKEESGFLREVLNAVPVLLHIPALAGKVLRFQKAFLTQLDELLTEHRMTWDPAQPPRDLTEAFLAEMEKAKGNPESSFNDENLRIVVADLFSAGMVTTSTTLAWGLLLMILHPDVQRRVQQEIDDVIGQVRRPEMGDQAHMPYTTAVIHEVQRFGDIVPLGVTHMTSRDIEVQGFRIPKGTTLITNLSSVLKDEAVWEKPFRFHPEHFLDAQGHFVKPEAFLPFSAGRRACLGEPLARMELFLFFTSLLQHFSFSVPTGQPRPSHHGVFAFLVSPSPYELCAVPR
Sequence of Cytochrome P450 3A4 (Homo sapiens) (P08684 whole entry, looked up): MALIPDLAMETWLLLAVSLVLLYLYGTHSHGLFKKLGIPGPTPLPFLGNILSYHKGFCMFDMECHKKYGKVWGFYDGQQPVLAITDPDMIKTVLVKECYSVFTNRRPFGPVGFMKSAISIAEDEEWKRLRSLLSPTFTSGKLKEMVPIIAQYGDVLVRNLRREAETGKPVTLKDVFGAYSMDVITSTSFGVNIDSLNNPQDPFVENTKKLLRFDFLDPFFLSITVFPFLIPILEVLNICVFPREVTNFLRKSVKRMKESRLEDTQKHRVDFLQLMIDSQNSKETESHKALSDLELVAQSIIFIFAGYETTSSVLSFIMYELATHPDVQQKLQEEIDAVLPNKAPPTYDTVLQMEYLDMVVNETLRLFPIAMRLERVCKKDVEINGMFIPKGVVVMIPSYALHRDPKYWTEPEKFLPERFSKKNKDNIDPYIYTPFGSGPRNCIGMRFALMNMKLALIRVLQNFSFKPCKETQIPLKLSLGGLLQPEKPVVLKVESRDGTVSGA

As to `O=C1C[C@@H](c2ccc(O)cc2)Oc2cc(O)cc(O)c21`, the call in [1] was inactive. In addition, the Potency entry in experiment [2] was “inactive”.

On to `CCN(CC)CCOC(=O)c1ccc(N)cc1`, for which the compound was classed as inactive in experiment [1]. Besides, the Potency entry in experiment [3] and in experiment [4] was “inactive” in each case.

For `CCCCCCCCCCCC1=C(O)C(=O)C=C(O)C1=O`, the call in experiment [1] was inactive. In addition, the Potency in experiment [5] is 25.1 µM (active); in experiment [2], “inactive and 2 µM (active)”. The Potency result in experiment [3] is “inactive”.

`CS(=O)c1ccc(-c2nc(-c3ccc(F)cc3)c(-c3ccncc3)[nH]2)cc1` (configuration not stated): the results for the Potency in experiment [5] and in experiment [7] were 2 µM (active) and 0.0398 µM (active), respectively. In addition, in experiment [6], the result was inactive.

Regarding `CC1(C)CCC2=C(O1)c1ccccc1C(=O)C2=O`, the compound was called inactive in experiment [1]. Moreover, the Potency in experiment [4] was 8.91 µM (active).

Take `COc1ccc(-c2coc3cc(O)cc(O)c3c2=O)cc1`: the Potency result in experiment [5] was “inactive”. Besides, the Potency in experiment [3] was 20 µM (active); in experiment [2] it was 31.6 µM (active); in [7], 7.94 µM (active). Also, the compound was classed as inactive in experiment [6].

As for `Nc1ncnc2c1ncn2[C@@H]1O[C@H](CO)C[C@@H]1O`, in experiment [3], the Potency entry is “inactive”.

On to `O=c1cc(-c2ccccc2)oc2cc(O)c(O)c(O)c12`, for which the result in experiment [1] and in [6] was inactive. The Potency in experiment [5] was 5.01 µM (active); in [2], 31.6 µM (active); in experiment [7], 5.01 µM (active).

With `COCCCCC(=NOCCN)c1ccc(C(F)(F)F)cc1`, the outcome in [1] and in [6] was inactive. Also, the Potency is 3.98 µM (active) in experiment [2] and 0.0631 µM (active) in experiment [7].

As to `O=C(O)c1cc(O)c2c(c1)C(=O)c1cccc(O)c1C2=O`, the Potency entry in experiment [8], in experiment [10], in [13], in [16], in [17] and in experiment [19] was “inactive” in each case. For the same compound, the Potency entry in experiment [3] was “inactive”. Moreover, the values for the caspase-3 activation in experiment [9], in experiment [14] and in [15] were -6.3% (inactive), -1.07% (inactive) and 1.57% (inactive), respectively. Moreover, the outcome in [11], in experiment [12], in experiment [18] and in [6] was inactive.

For the compound `O=C1C(Cl)=C(NCCN2CCOCC2)C(=O)c2ncccc21`, the Potency in [3] is 2.51 µM (active). Further, the call in experiment [6] was inactive.

Regarding `CC(=O)CCCCn1c(=O)c2c(ncn2C)n(C)c1=O`, the outcome in experiment [1] was inactive. In addition, the Potency entry in experiment [5], in experiment [3], in experiment [2] and in experiment [7] was “inactive” throughout.

Consider `O=C1NCC2(CCN(CCc3ccccc3)CC2)O1`, for which the compound was classed as inactive in [1]. The Potency result in experiment [3] was “inactive”.

For the compound `NCCS`, in [1], the outcome was inactive. The Potency entry in experiment [3] and in experiment [4] was “inactive” each time.

For the compound `COc1ccccc1N1CCN(CCCNc2cc(=O)n(C)c(=O)n2C)CC1`, the call in experiment [1] was inactive. Further, the Potency entry in experiment [3] was “inactive”. In addition, the Potency in experiment [7] was 7.94 µM (active).

Consider `O=c1cc(-c2ccccc2)oc2cc(O)cc(O)c12`, for which the outcome in [1] and in [6] was inactive. In addition, the Potency is 7.94 µM (active) and inactive and 2.51 µM (active) in experiment [3]; 0.794 µM (active) in [7].

Regarding `Clc1ccc(Cn2c(CN3CCCC3)nc3ccccc32)cc1`, the call in experiment [1] and in [6] was inactive. The Potency in experiment [2] was 1.26 µM (active) and 794 nM (active); in experiment [7], 0.199 µM (active).

Turning to `COc1cccc(-c2cc(=O)c3ccccc3o2)c1N`, the call in experiment [1] and in experiment [6] was inactive. Further, the Potency is 7.94 µM (active) in experiment [3] and 6.31 µM (active) in [7]. For the same compound, the Potency result in [4] is “inactive”.

With `CCN(CC)C(=O)c1ccc(O)c(OC)c1`, in experiment [1], the compound was classed as inactive. The Potency entry in experiment [5], in experiment [3], in [2] and in [7] was “inactive” in each case.

Regarding `COc1cc(O)c2c(c1)C(=O)c1cc(C)cc(O)c1C2=O`, the Potency result in [3] was “inactive”.
